Here are results for 34 compounds from ChEMBL document CHEMBL3433997, “St. Jude Leishmania screening dataset” (2016).

“And” between values parts separate entries of the source, which are not always exact repeats. Equal entries are not always repeated.

Holding throughout (format): functional
Assay [1] concerns the target Solute carrier family 2, facilitated glucose transporter member 1 (Homo sapiens) (UniProt P11166). In words: ST_JUDE_LEISH: Cytotoxicity at 2uM final concentration against transgenic Leishmania Mexicana promastigotes LmGLUT1 that are glucose transport deficient and complemented with the human glucose transporter GLUT1. Activity is measured by DNA content using SYBR green in vitro.

In assay [2] the target is Hexose transporter 1 (Plasmodium falciparum) (UniProt O97467). In words: ST_JUDE_LEISH: Cytotoxicity at 2uM final concentration against transgenic Leishmania Mexicana promastigotes LmPfHT that are glucose transport deficient and complemented with the Plasmodium falciparum hexose transporter. Activity is measured by DNA content using SYBR green in vitro.
Assay [3] deals with Glucose transporter (Leishmania mexicana) (UniProt O61059). In words: ST_JUDE_LEISH: Cytotoxicity at 2uM final concentration against transgenic Leishmania Mexicana promastigotes LmGT2 that are glucose transport deficient and complemented with the L. Mexicana glucose transporter 2. Activity is measured by DNA content using SYBR green in vitro.

Chain of Solute carrier family 2, facilitated glucose transporter member 1 (Homo sapiens) (P11166 whole entry): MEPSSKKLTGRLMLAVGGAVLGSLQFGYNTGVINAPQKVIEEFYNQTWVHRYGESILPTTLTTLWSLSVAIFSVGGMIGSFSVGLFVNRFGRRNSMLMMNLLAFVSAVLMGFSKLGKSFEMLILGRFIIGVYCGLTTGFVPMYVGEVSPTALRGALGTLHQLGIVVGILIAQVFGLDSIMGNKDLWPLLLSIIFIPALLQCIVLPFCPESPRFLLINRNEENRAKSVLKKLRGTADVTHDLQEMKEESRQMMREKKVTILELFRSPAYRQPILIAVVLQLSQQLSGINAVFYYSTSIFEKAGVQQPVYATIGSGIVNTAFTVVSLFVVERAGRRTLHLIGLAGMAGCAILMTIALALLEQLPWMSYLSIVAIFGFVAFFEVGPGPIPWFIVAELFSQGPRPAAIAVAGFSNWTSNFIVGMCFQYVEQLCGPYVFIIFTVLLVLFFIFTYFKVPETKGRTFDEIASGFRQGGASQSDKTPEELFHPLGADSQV

Turning to `Cc1c(C)c2c(c(C)c1O)CC[C@@](C)(C(=O)NC1CCC(CN3CCC(c4c[nH]c5ccccc45)CC3)CC1)O2` (some centres not stated), the inhibition was determined as 6.35% in assay [1], 5.08% in assay [2] and 3.01% in assay [3].

Turning to `CCOc1ccc2nccc([C@@H](O)[C@@H]3C[C@@H]4CCN3C[C@@H]4CC)c2c1`, the inhibition in assay [1] is 1.23% and 2.9%; in assay [2], 1.71% and 3.63%; in assay [3] it was 3.59% and -0.94%.

On to `C[C@H](Cc1ccc(OCCCCCCOc2ccccc2)cc1)NC[C@H](O)c1cccc(Cl)c1`, for which the inhibition in assay [1] was -0.31%; in assay [2] it was -0.04%; in assay [3], -0.25%.

As to `CCCCCCC(CC)c1cc(O)c2c(c1)OC(C)(C)c1ccncc1-2` (configuration not stated), the values for the inhibition in assay [1], in assay [2] and in assay [3] were 3.06%, 2.42% and -0.4%, respectively.

For the compound `O=C(NC1CCC(CN2CCC(c3c[nH]c4ccccc34)CC2)CC1)c1ccc(-c2cc(C(F)(F)F)ccc2Cl)o1` (configuration not stated), the inhibition in assay [1] is 4%; in assay [2] it was 6.53%; in assay [3], 3.83%.

Regarding `Cn1nc(-c2ccc(S(=O)(=O)N3CCC(CN4CCC(c5c[nH]c6ccccc56)CC4)CC3)s2)cc1C(F)(F)F`, the values for the inhibition in assay [1], in assay [2] and in assay [3] were 0.1%, 2.15% and -1.24%, respectively.

`O=C(Cc1c(-c2ccccc2)[nH]c2ccccc12)NC1CCC(CN2CCC(c3c[nH]c4ccccc34)CC2)CC1` (configuration not stated): the inhibition turned out to be 4.32% in assay [1], 4% in assay [2] and 2.03% in assay [3].

In the case of `O=C(C=Cc1cccc(Cl)c1Cl)NC1CCC(CN2CCC(c3c[nH]c4ccccc34)CC2)CC1` (configuration not stated), the inhibition was 9.75% and 1.21% in assay [1]; 23.6% and 3.22% in assay [2]; 11.8% and -0.36% in assay [3].

On to `COc1ccc(CN(C2CC2)C(C)C(=O)c2[nH]c(C)c(C(C)=O)c2C)cc1` (configuration not stated), for which the inhibition was -1.09% in assay [1], 1.96% in assay [2] and -1.15% in assay [3].

Turning to `COCC(=O)N(Cc1ccccc1-c1cccc(CNCCc2ccccc2)c1)C1CCN(Cc2ccccc2)CC1`, the inhibition in assay [1] came to 0.81%; in assay [2], 0.92%; in assay [3], 3.9%.

As to `CN(C)c1cccc(CN2CC=C(c3c[nH]c4ccc(Cl)cc34)CC2)c1`, the results for the inhibition in assay [1], in assay [2] and in assay [3] were 8.22%, 6.95% and 4.91%, respectively.

With `CC[C@H]1CN2CC[C@@H]1C[C@H]2[C@H](O)c1cc(N2CCC(C(N)=O)CC2)nc2ccc(OC)cc12`, the inhibition is 8.84% in assay [1], 7.92% in assay [2] and 8.43% in assay [3].

On to `CN1CCN(c2ccc3[nH]c(-c4ccc5[nH]c(-c6ccc(O)cc6)nc5c4)nc3c2)CC1`, for which the inhibition in assay [1] amounted to 4.92%; in assay [2], 5.09%; in assay [3], 2.92%.

On to `COc1cccc(C=CC(=O)NC2CCC(CN3CCC(c4c[nH]c5ccccc45)CC3)CC2)c1OC` (configuration not stated), for which the figures for the inhibition in assay [1], in assay [2] and in assay [3] were 1.83%, 2.37% and 14.2%, respectively.

Consider `C=CC12CCN(CC1)C(C(O)c1ccnc3ccc(OC)cc13)C2` (configuration not stated), for which the inhibition in assay [1] is 0.26%; in assay [2], 0.03%; in assay [3] it was -0.85%.

For the compound `COc1ccc(C=CC(=O)NC2CCC(CN3CCC(c4c[nH]c5ccccc45)CC3)CC2)cc1OC` (configuration not stated), the inhibition in assay [1] was 2.26% and 2.87%; in assay [2], 0.82% and 2.73%; in assay [3] it was -1.08% and -3.42%.

With `c1ccc(C(OCCC2CCN(Cc3cccc4cccnc34)CC2)c2ccccc2)cc1`, the inhibition was 9.36% in assay [1], 8.53% in assay [2] and 5.64% in assay [3].

Take `O=C(/C=C/c1ccc(Cl)cc1)NC1CCC(CN2CCC(c3c[nH]c4ccccc34)CC2)CC1` (configuration not stated): the inhibition in assay [1] is 0.07% and -1.03%; in assay [2], 0.24% and -2.23%; in assay [3], -1.22% and 2.14%.

Take `CC(Cc1ccc(OCCCCOc2ccccc2)cc1)NCCC1CCCN1C` (configuration not stated): the inhibition in assay [1] worked out at 103%; in assay [2], 97.7%; in assay [3], 103%.

Regarding `O=C(NC1CCC(CN2CCC(c3c[nH]c4ccccc34)CC2)CC1)c1cc2ccccc2s1` (configuration not stated), the inhibition is -1.97% and 2.46% in assay [1]; 0.46% and 1.62% in assay [2]; -5.56% and 1.62% in assay [3].

For the compound `CCCCCCC(C)c1cc(O)c2c(c1)OC(C)(C)c1ccncc1-2` (configuration not stated), the inhibition in assay [1] is 1.12%; in assay [2] it was 0.89%; in assay [3] it was -1.19%.

Regarding `COc1ccc(CN2CCN(CCOC(c3ccccc3)c3ccc(Cl)cc3)CC2)c(O)c1` (configuration not stated), the inhibition in assay [1] stood at 9.85%; in assay [2] it was 10.7%; in assay [3], 6.46%.

On to `CC(C)(C)c1cc(/C=C/C(=O)NC2CCC(CN3CCC(c4c[nH]c5ccccc45)CC3)CC2)cc(C(C)(C)C)c1O` (configuration not stated), for which the inhibition in assay [1] was 2.87% and 2.94%; in assay [2] it was 0.49% and 5.11%; in assay [3], -0.51% and 1.19%.

Regarding `Oc1ccc2[nH]cc(C3=CCN(Cc4ccccc4)CC3)c2c1`, the results for the inhibition in assay [1], in assay [2] and in assay [3] were 11.2%, 10.5% and 10.4%, respectively.

Take `Cc1ccc(C(=O)Nc2ccnc(N(C)C3CCN(Cc4cccc(O)c4)CC3)c2)cn1`: the inhibition turned out to be 3.48% in assay [1], 1.94% in assay [2] and 1.3% in assay [3].

For `CC[C@H]1CN2CC[C@@H]1C[C@H]2[C@H](O)c1cc(-c2ccc(Cl)c(Cl)c2)nc2ccc(O)cc12`, the inhibition was -0.36% in assay [1], -1.15% in assay [2] and -0.47% in assay [3].

`CC[C@H]1CN2CC[C@@H]1C[C@H]2[C@H](O)c1cc(N2CCC(N3CCCCC3)CC2)nc2ccc(OC)cc12`: the inhibition is 1.26% in assay [1], 4.69% in assay [2] and -0.04% in assay [3].

For `N#Cc1ccc(N(CCCO)Cc2ccccc2C(F)(F)F)cc1C(F)(F)F`, the inhibition in assay [1] was -1.34%; in assay [2], -1.78%; in assay [3] it was -0.99%.

In the case of `Cn1cc(CN2CCC(CCOC(c3ccccc3)c3ccccc3)CC2)cn1`, the inhibition is 12.3% in assay [1], 9.95% in assay [2] and 5.33% in assay [3].

For the compound `O=C1Nc2cccc3c2C1(CCCCCN1CC=C(c2c[nH]c4ccccc24)CC1)CCC3` (configuration not stated), the inhibition in assay [1] was determined as 14.1%; in assay [2], 10.6%; in assay [3] it was 12.8%.

For `Cc1[nH]c2cc(F)ccc2c1C1=CCN(CCCCC2(C)C(=O)Nc3ccccc32)CC1` (configuration not stated), the inhibition in assay [1] amounted to 2.11%; in assay [2], 1.23%; in assay [3] it was 0.15%.

On to `O=C(NC1CCC(CN2CCC(c3c[nH]c4ccccc34)CC2)CC1)c1cnn(-c2ccccc2)c1-c1ccccc1Cl` (configuration not stated), for which the results for the inhibition in assay [1], in assay [2] and in assay [3] were 4.74%, 10.3% and 3.95%, respectively.

Turning to `COc1ccc(CN2CCN(CCOC(c3ccccc3)c3ccccc3)CC2)c(O)c1`, the inhibition in assay [1] was found to be 3.13%; in assay [2], 2.42%; in assay [3], 0.74%.

With `O=c1c2ccccc2nc(/C=C/c2ccc([N+](=O)[O-])cc2)n1-c1ccccn1`, the values for the inhibition in assay [1], in assay [2] and in assay [3] were 10.9%, 11% and 6.71%, respectively.

A word on the inhibition: it is the relative decrease from the control value, in per cent.
